# Shown are actives, neighbours in structure and some others; about 2.9% of the full set was active somewhere.
# PAFAH2 FP inh = PAFAH2 (human) inhibition. inhibition, % at 3.39 µM. recombinant PAFAH2, FP-rhodamine activity probe, fluorescence polarization. hit rate 0.99% among 340,000. Q99487;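 active means inhibition above the mean over all tested compounds plus 3 SD, cut at about 30% in these data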;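 further: inhibitors block probe labeling of enzyme so polarization drops; 0% = enzyme with DMSO and 100% = wells lacking PAFAH2 protein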
# EBNA-1 inh = blocks EBNA-1 binding to DNA. EBNA-1 DNA binding, fluorescence polarization. inhibition, % at 14.8 µM. hit rate 0.34% among 300,000; in the data active means inhibition above about 28%
# PAFAH1B2 FP inh = PAFAH1B2 (human) inhibition | inhibition, % at 3.39 µM | hit rate 1.2% among 340,000 | P68402 | recombinant PAFAH1B2, FP-rhodamine activity probe, fluorescence polarization;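 active means inhibition above the mean of all tested compounds plus 3 SD, cut at about 24% in these data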;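 further: 0% = enzyme with DMSO and 100% = wells lacking PAFAH1B2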
# PAFAH1B3 FP inh = PAFAH1B3 (human) inhibition | recombinant PAFAH1B3, FP-rhodamine probe, fluorescence polarization | inhibition, % at 3.39 µM | hit rate 0.28% among 340,000 | AID 492972;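 active means inhibition above the screen-wide average of all tested compounds plus 3 SD, cut at about 25% in these data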;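 further: 0% = enzyme with DMSO only and 100% = wells lacking PAFAH1B3 protein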
# pPAFAH FP inh = pPAFAH (human) enzyme inhibition; Q13093; recombinant pPAFAH, FP-rhodamine probe fluorescence polarization; inhibition, % at 3.39 µM; hit rate 1.5% among 330,000; AID 463082;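 active means inhibition above the mean inhibition across the screen plus 3 SD, cut at about 25% in these data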;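 further: inhibitors block binding of the rhodamine activity-based probe so polarization drops; 0% = enzyme with DMSO and 100% = wells lacking pPAFAH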
# ZTA DNA inh = blocks Epstein-Barr virus ZTA, an EBNA-1 counter-screen. P03206. ZTA-DNA binding, fluorescence polarization. inhibition, % at 11 µM. hit rate 0.15% among 320,000; in the data active means inhibition above about 33%
# Target sequence (P03206 whole entry, looked up): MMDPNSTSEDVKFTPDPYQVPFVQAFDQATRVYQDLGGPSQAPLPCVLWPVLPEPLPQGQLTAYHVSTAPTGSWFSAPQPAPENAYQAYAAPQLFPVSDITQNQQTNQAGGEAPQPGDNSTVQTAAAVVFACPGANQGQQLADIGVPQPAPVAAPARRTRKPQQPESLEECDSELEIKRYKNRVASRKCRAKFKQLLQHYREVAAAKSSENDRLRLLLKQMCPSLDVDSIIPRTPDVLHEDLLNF
# Numbers without * were called inactive; . = no result shown.
SMILES,PAFAH2 FP inh,EBNA-1 inh,PAFAH1B2 FP inh,PAFAH1B3 FP inh,pPAFAH FP inh,ZTA DNA inh
Cc1c(Cl)cnc(NC(=O)COC(=O)CCC(=O)c2cccs2)c1Cl,0,.,3,-2,.,.
Cc1nnc(SCC(=O)N2CCN(S(=O)(=O)c3ccc(Cl)cc3)CC2)[nH]c1=O,4,-16,30*,3,-6,-6
COc1cc(/C=C2\SC(=S)N(C(C(=O)O)c3ccccc3)C2=O)ccc1O (configuration not stated),-147,7,-83,-122,-38,2
CCCCC(=O)NC(c1ccc(N(CC)CC)cc1)c1ccc2cccnc2c1O (configuration not stated),2,-1,4,0,26*,-26
CN(C(=O)C1CCCO1)C1CCS(=O)(=O)C1 (configuration not stated),2,-2,-2,4,10,-6
CC(C)(c1ccc(O)c([N+](=O)[O-])c1)c1ccc(O)c([N+](=O)[O-])c1,1,.,26*,1,.,.
O=C(COc1ccccc1)NC1CCCCC1,-7,6,1,6,-2,-10
O=C(O)C(c1ccccc1)N1C(=O)/C(=C\c2ccc(O)c(O)c2)SC1=S (configuration not stated),-11,-1,-80,0,30*,0
CN(C)C(=O)Nc1ccccc1,-5,7,3,-9,-1,18
COc1ccc(OC)c(NC(=O)COC(=O)CCc2ccc(S(=O)(=O)N3CCOCC3)cc2)c1,-2,.,2,5,11,.
COc1ccc(/[N+]([O-])=C/c2ccoc2)cc1,-3,.,0,8,3,-9
O=C(c1cccc(C(F)(F)F)c1)C1CCCN(C(=O)CCCN2CCCC2=O)C1 (configuration not stated),1,7,5,-2,2,-8
COc1ccc(CCNC(=O)c2ccc(CSc3ccccc3)o2)cc1,-4,-3,16,0,25*,3
Cc1ccc2c(c1)C1C=CCC1C(C(=O)O)N2 (configuration not stated),.,45*,.,.,61*,28
CCOC(=O)c1oc2ccccc2c1CSc1nnnn1-c1ccccc1,2,7,7,15,26*,0
CC12CC3CC(C)(C1)CC(C(=O)Nc1nncs1)(C3)C2,-8,2,28*,-1,3,10
Cc1ccc(NS(=O)(=O)c2ccc(C(=O)N3CCN(c4ccccn4)CC3)cc2)cc1,-1,2,6,0,25*,-4
S=C(NCc1ccco1)Nc1ccc(Oc2ccc(Cl)cc2)cc1,-1,-6,4,6,13,1
CC(=O)Nc1ccc(C(=O)COC(=O)C2CC2C)c(F)c1 (configuration not stated),2,.,3,4,.,.
CCCS(=O)(=O)N1CCCC(C(=O)NCCc2cccc(C)c2)C1 (configuration not stated),-4,6,2,11,4,3
CCC(Sc1nc2ccncc2[nH]1)C(=O)Nc1cc(Cl)ccc1C (configuration not stated),2,-5,-5,1,-3,2
N=C1/C(=C\c2coc3ccc(O)cc3c2=O)C(=O)N=C2SC=CN12,-6,-4,-2,-2,26*,13
CCN1/C(=C/C=C/C=C/C=C/c2sc3ccccc3[n+]2CC)Sc2ccccc21,-25,42*,-15,-29,2,60*
COCc1ccc(C(=O)N2CCCC(C(=O)c3ccc(SC)cc3)C2)s1 (configuration not stated),-3,-5,-2,-6,3,-2
CCOc1ccc(N(CC(=O)NN=C2CCCC2)S(C)(=O)=O)cc1,-14,5,4,8,-5,-7
SMILES,PAFAH2 FP inh,EBNA-1 inh,PAFAH1B2 FP inh,PAFAH1B3 FP inh,pPAFAH FP inh,ZTA DNA inh
O=C(NNS(=O)(=O)c1ccc(Cl)cc1)c1cc(-c2ccccc2)nc2ccccc12,0,3,60*,1,9,5
O=C(N1CCOCC1)N1CCN(S(=O)(=O)c2ccc(Cl)cc2)C1,-2,-4,26*,4,-6,-6
CCCCC(=O)NC(c1ccc(N(C)C)cc1)c1ccc2cccnc2c1O (configuration not stated),5,-2,5,9,26*,-4
O=C(OCC(=O)C12CC3CC(CC(C3)C1)C2)c1ccc(O)cc1,84*,.,26*,1,3,.
O=[N+]([O-])c1cccc(-c2nc(-c3cccs3)c(-c3cccs3)[nH]2)c1,-3,10,6,22,28*,-26
O=C(NCc1ccc(F)cc1)C1CCN(S(=O)(=O)c2ccc(Br)s2)CC1,-11,-10,25*,2,3,-15
